Data reported in PubChem BioAssay.
The source made the active and inactive calls. Unless noted, no rule for the calls is given here.

Key:
[1] = anti-His antibody binders, primary screen, artefact control for SMM control protein annotation, biochemical, small-molecule microarray, 635 nm fluorescence (AID 1128); conditions: anti-His Alexa647 antibody binding, higher = more signal;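 also: score merges feature fluorescence with signal-to-noise for each printed compound spot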
[2] = test system: Human papillomavirus type 1a E7 protein (residues 1-88); test: HPV1a E7 small-molecule binders, primary screen, biochemical, small-molecule microarray, residues 1-88, 635 nm (AID 1129); conditions: small-molecule microarray binding, fluorescence 635 nm; higher = more signal
[3] = target: Focal adhesion kinase 1 (Homo sapiens) (UniProt Q05397); test: small-molecule microarray binders of FAK, primary screen, biochemical, 635/667 nm fluorescence, BSA, DTT (AID 1130); conditions: PTK2 binding, 635 nm fluorescence, higher = more signal;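 also: composite of spot emission at 667 nm and signal to noise over triplicate slides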
Chain of Focal adhesion kinase 1 (Homo sapiens) (Q05397 whole entry, looked up): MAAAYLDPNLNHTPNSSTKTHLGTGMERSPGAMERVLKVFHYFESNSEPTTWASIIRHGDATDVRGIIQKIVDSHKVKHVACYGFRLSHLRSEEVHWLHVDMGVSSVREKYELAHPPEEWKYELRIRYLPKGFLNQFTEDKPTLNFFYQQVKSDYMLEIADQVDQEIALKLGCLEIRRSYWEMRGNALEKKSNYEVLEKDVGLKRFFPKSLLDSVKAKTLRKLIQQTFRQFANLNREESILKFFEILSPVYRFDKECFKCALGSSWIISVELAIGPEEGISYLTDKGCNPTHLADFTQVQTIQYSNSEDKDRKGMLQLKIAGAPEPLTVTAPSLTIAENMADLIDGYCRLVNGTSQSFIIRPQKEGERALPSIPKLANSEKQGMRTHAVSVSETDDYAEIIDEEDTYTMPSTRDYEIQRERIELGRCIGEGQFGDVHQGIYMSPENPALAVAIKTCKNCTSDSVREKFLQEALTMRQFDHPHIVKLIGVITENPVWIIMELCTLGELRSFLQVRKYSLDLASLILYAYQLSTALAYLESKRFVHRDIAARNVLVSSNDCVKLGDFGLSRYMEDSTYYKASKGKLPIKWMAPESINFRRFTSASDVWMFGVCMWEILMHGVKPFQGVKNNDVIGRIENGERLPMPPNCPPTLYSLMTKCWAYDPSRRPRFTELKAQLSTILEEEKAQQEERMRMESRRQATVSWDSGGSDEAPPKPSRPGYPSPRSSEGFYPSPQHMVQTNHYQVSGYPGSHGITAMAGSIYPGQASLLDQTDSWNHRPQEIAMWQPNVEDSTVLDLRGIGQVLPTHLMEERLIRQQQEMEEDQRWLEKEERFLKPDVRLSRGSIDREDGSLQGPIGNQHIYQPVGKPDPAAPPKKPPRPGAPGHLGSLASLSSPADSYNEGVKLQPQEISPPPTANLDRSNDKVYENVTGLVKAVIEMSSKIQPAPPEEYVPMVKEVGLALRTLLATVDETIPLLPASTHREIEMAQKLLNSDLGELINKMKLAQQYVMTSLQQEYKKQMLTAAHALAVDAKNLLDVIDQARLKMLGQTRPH

[4] = test system: Fibrinogen (Alexa647-labelled); test: fibrinogen binders on compound microarrays, profiling panel, artefact control for SMM control-protein annotation, biochemical, small-molecule microarray, 635/667 nm fluorescence (AID 1131); conditions: fibrinogen-A647 binding fluorescence, higher = more signal;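 also: z-score merges 667 nm fluorescence with per-spot signal-to-noise over triplicate slides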
[5] = target: Follistatin (Homo sapiens) (UniProt P19883); test: follistatin binders on small-molecule microarrays, primary screen, biochemical, small-molecule microarray, 635/667 nm fluorescence (AID 1132); conditions: FST binding, 635 nm fluorescence, higher = more signal
Chain of Follistatin (Homo sapiens) (P19883 whole entry, looked up): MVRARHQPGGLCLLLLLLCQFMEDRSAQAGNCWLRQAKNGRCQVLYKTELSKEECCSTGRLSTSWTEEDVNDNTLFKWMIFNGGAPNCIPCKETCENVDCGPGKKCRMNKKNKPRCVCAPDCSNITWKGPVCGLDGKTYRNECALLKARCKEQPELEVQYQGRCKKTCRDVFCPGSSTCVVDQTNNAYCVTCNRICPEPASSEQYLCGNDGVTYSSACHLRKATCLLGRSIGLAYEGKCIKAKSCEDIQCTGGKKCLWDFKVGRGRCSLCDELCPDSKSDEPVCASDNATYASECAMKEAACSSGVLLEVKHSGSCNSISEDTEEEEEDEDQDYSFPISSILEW

[6] = target: Fibroblast growth factor 2 (Homo sapiens) (UniProt P09038); test: FGF2 binders on small-molecule microarrays, primary screen, biochemical, small-molecule microarray, 635/667 nm fluorescence (AID 1133); conditions: small-molecule microarray binding, FGF2, fluorescence 635/667; higher = more signal
Chain of Fibroblast growth factor 2 (Homo sapiens) (P09038 whole entry, looked up): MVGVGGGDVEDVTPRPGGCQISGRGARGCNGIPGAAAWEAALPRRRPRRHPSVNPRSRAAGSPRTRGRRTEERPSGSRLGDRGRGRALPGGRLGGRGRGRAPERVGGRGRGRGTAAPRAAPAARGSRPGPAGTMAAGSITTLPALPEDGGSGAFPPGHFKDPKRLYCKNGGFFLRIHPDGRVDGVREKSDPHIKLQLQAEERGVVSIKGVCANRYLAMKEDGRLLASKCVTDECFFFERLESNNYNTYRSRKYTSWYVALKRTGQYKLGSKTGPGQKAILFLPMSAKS

[7] = mitochondrial membrane potential change in A549 cells, profiling panel, cell-based, JC-1 fluorescence, basal, 24 h, 100 nL (AID 1138); conditions: higher = more signal;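 also: A549 lung adenocarcinoma cells under basal conditions with no added stimulus; test concentration not given here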
Lefty1 = Lefty1 binders on small-molecule microarrays, primary screen, biochemical, small-molecule microarray, 635/667 nm fluorescence (AID 1139); conditions: small-molecule microarray binding, fluorescence 635/667; higher = more signal
[8] = test system: wheat germ agglutinin (Triticum aestivum), Alexa647-labelled; test: wheat germ agglutinin binders on compound microarrays, profiling panel, artefact control for SMM control-protein annotation, biochemical, small-molecule microarray, 635/667 nm fluorescence (AID 1140); conditions: WGA-A647 binding, 635 nm fluorescence, higher = more signal;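 also: score merges 667 nm feature emission with signal to noise over triplicate slides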
[9] = target: Luciferin 4-monooxygenase (Photinus pyralis) (UniProt P08659); test: firefly luciferase enzyme inhibitors, primary screen, biochemical, luminescence, purified enzyme, 2006 set (AID 1141); conditions: SteadyGlo luminescence, 30 min, higher = more signal, called active from +8 up or from −8 down;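 also: cell-free assay with purified firefly luciferase at 100 ng per well in PBS; test concentration not given here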
Chain of Luciferin 4-monooxygenase (Photinus pyralis) (P08659 whole entry, looked up): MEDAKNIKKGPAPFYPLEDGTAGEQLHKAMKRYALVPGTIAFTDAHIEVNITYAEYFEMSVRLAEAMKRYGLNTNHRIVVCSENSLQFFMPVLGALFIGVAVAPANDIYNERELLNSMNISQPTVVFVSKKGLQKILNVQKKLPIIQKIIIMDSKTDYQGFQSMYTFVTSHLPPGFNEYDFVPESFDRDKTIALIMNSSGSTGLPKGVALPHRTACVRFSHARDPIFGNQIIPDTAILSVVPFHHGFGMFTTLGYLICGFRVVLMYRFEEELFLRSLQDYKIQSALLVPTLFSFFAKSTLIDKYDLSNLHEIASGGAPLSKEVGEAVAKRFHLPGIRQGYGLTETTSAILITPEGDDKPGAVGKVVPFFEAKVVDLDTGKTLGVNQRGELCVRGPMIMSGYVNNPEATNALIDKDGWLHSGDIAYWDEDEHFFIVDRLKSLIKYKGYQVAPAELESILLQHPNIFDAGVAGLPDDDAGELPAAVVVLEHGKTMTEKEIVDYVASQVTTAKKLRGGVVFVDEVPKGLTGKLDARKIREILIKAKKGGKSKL

[10] = test system: Wnt5a (protein binding on small-molecule microarray); test: Wnt5a binders on small-molecule microarray, primary screen, biophysical, 635/667 nm fluorescence (AID 1142); conditions: 635 nm fluorescence, higher = more signal;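 also: fluorescence read at 667 nm with signal to noise per printed feature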
[11] = cell viability in Huh7 cells, primary screen, cytotoxicity control for HCV replication inhibitor project, CellTiter-Glo luminescence, basal, 48 h (AID 1143); conditions: Huh7 HCV replicon, higher = more signal, called active from +8 up or from −8 down;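 also: Huh7 hepatoma cells carrying a hepatitis C replication reporter with no stimulus; test concentration not given here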
[12] = P. aeruginosa biofilm formation inhibitors, primary screen, PAO1 strain, BacTiter-Glo luminescence, LB-PBS (AID 1144); conditions: 12 h, higher = more signal
[13] = CREB reporter modulators without forskolin, primary screen, cell-based, PC12, CRE-LacZ reporter, unstimulated (AID 1145); conditions: no forskolin, luminescence, 4.5 h, higher = more signal, called active from +8 up or from −8 down
[14] = CREB reporter modulators under forskolin, primary screen, cell-based, PC12, CRE-LacZ reporter, forskolin-stimulated (AID 1146); conditions: luminescence, 4.5 h, higher = more signal, called active from +8 up or from −8 down;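 also: PC12 cells with 6xCRE LacZ reporter stimulated by forskolin 10 µM; beta-galactosidase reporter signal reflecting CREB driven transcription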
[15] = target: Streptavidin (Streptomyces avidinii) (UniProt P22629); test: streptavidin binders on small-molecule microarray, primary screen, artefact control for SMM compound annotation, biophysical, 635/667 nm fluorescence (AID 1147); conditions: streptavidin binding, higher = more signal;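 also: signal reflects streptavidin binding to arrayed compounds as a control protein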
Chain of Streptavidin (Streptomyces avidinii) (P22629 whole entry, looked up): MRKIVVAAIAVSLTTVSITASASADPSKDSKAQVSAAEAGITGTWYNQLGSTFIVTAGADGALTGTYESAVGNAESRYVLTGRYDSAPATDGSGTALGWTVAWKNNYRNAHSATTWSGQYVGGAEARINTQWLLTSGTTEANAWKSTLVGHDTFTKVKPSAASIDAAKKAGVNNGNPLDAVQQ

[16] = small-molecule binders of probe aInhba, primary screen, biochemical, small-molecule microarray, 635/667 nm fluorescence (AID 1148); conditions: higher = more signal;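 also: score merges 667nm spot fluorescence with signal-to-noise for antibody binding to printed compounds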
Torsin-1A (Homo sapiens) [17] = target: Torsin-1A (Homo sapiens) (UniProt O14656); test: torsin A binders from cell lysate, primary screen, small-molecule microarray, wild-type, 635/667 nm (AID 1149); conditions: COS7 hTOR1A-WT lysate, 635 nm fluorescence, higher = more signal
Chain of Torsin-1A (Homo sapiens) (O14656 whole entry, looked up): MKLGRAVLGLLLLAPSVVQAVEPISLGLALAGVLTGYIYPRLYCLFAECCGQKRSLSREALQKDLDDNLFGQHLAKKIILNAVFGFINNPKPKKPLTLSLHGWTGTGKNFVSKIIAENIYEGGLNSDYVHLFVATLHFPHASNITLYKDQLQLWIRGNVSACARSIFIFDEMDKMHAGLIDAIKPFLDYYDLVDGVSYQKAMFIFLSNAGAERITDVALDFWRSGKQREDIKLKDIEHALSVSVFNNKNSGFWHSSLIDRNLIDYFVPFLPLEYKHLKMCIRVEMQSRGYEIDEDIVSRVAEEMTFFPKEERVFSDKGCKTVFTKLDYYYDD

Torsin-1A (Homo sapiens) [18] = target: Torsin-1A (Homo sapiens) (UniProt O14656); test: small-molecule binders of mutant TOR1A in lysate, primary screen, cell lysate, small-molecule microarray, COS7 lysate, 635/667 nm fluorescence (AID 1150); conditions: COS7 hTOR1A mutant lysate, 635 nm fluorescence, higher = more signal;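 also: score pools 667 nm emission and signal to noise measuring lysate protein binding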
[19] = test system: Sonic hedgehog protein (Shh); test: small-molecule binders of Shh protein, primary screen, biochemical, small-molecule microarray, 635/667 nm fluorescence (AID 1151); conditions: small-molecule microarray binding, 635 nm fluorescence; higher = more signal;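 also: Shh protein binding to compounds spotted on small-molecule microarray slides; score combines spot fluorescence intensity with signal-to-noise across triplicate slides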

Row | Compound | composite z-score [1] | composite z-score [2] | composite z-score [3] | composite z-score [4] | composite z-score [5] | composite z-score [6] | z-score [7] | composite z-score (Lefty1) | composite z-score [8] | z-score [9] | composite z-score [10] | z-score [11] | z-score [12] | z-score [13] | z-score [14] | composite z-score [15] | composite z-score [16] | composite z-score (Torsin-1A (Homo sapiens) [17]) | composite z-score (Torsin-1A (Homo sapiens) [18]) | composite z-score [19]
1 | Cc1ccc(S[C@]2(C(=O)NC(C)C)CC(=O)N(Cc3ccccc3C(F)(F)F)[C@@H]2c2ccc(CO)cc2I)cc1 | 1.15 | -0.0732 | 0.955 | -0.515 | 0.0697 | -0.848 | -0.279 | -1.03 | -0.229 | 1.35 (inactive) | -0.38 | -4.73 (inactive) | -0.9 (inactive) | -0.141 (inactive) | 1.12 (inactive) | -0.281 | -0.239 | -0.93 | -1.17 | -0.181
2 | Cc1ccc(F)cc1S(=O)(=O)N[C@@H]1CCN(Cc2ccc(Oc3ccccc3)cc2)C1 | 0.258 | -0.922 | -0.271 | 0.738 | 1.03 | 0.424 | 0.663 | 1.09 | 0.853 | 0.453 (inactive) | -0.123 | -4.83 (inactive) | 0.913 (inactive) | 0.677 (inactive) | 0.865 (inactive) | -0.235 | -0.0403 | 0.575 | 0.251 | 1.07
3 | CN(C)CCCNC(=O)[C@@]1(c2ccc([N+](=O)[O-])cc2)CC(=O)N(CC23CC4CC(CC(C4)C2)C3)[C@@H]1c1ccc(CO)cc1 | 1.03 | 1.19 | 0.703 | 0.807 | 1.28 | 0.844 | 0.742 | 0.99 | 0.955 | 0.292 (inactive) | 0.461 | -5.82 (inactive) | -0.262 (inactive) | -0.295 (inactive) | -0.741 (inactive) | 2.03 | 0.641 | -0.183 | 0.0626 | 0.989
4 | CCOC(=O)C[C@H]1[C@H](OC(=O)c2ccc(-c3ccccc3)cc2)[C@@H](NC(=O)c2ccc3ccccc3c2)c2cc(OCCCO)ccc2N1C(=O)c1ccc2ccccc2n1 | 0.558 | 0.921 | -0.152 | 0.735 | 0.458 | -0.141 | 0.329 | 0.367 | 0.209 | -0.704 (inactive) | 0.0577 | 0.866 (inactive) | -0.0546 (inactive) | -0.593 (inactive) | -0.611 (inactive) | 1.02 | 0.106 | 0.138 | 0.527 | 0.539
5 | CC(C)CN1C(=O)[C@@]2(c3ccc([N+](=O)[O-])cc3)CC(=O)N(CC34CC5CC(CC(C5)C3)C4)[C@@H]2c2ccc(CO)cc21 | 2.34 | -0.636 | -0.253 | 0.233 | -1.16 | -1.14 | -0.422 | -0.969 | -0.323 | 0.0209 (inactive) | -0.765 | -4.16 (inactive) | -1.58 (inactive) | -0.348 (inactive) | 0.134 (inactive) | -0.877 | -0.128 | -1.22 | -1.08 | -1.51
6 | COC(=O)C1(Cc2ccccc2)C=C2C(=C(c3ccccc3)C(=O)C2C)CN1 (stereo not given) | 1.76 | 1.11 | -0.0788 | 0.152 | -0.111 | 0.404 | 0.408 | -0.586 | 0.943 | 1.98 (inactive) | 2 | -0.541 (inactive) | 0.125 (inactive) | 1.15 (inactive) | 0.465 (inactive) | 0.509 | 0.862 | 0.0676 | 0.47 | -0.525
7 | CC(C)N1CC=CC23O[C@@H]4C=CCCOC(=O)C4[C@H]2C(=O)N(CCO)[C@@H]3C1=O (stereo not given in full) | -0.517 | -1 | -0.482 | -0.288 | -0.194 | -0.205 | -0.467 | 0.0404 | 0.459 | 0.697 (inactive) | -0.496 | -0.102 (inactive) | -2.21 (inactive) | -1.99 (inactive) | -0.665 (inactive) | -0.516 | -0.213 | 0.862 | 0.875 | -0.0837
8 | O=C1c2ccccc2[C@@]2(Cc3ccccc3N(C3CC3)C2=O)[C@H](c2ccc(CO)cc2)N1C1CCCCC1 | -1.14 | -0.729 | -0.375 | -0.624 | -0.667 | -0.329 | 0.306 | -0.825 | 0.637 | 0.429 (inactive) | -0.157 | 0.0786 (inactive) | 0.122 (inactive) | 0.145 (inactive) | 0.428 (inactive) | -0.885 | -0.0791 | -0.822 | -0.928 | -0.309
9 | NC(=O)N1C(=O)C2C(C1=O)C1C=C(CCCO)C2C(c2cccs2)N1Cc1cc2c(cc1Br)OCO2 (stereo not given) | 2.23 | -0.212 | 1.67 | 0.87 | 0.192 | -0.681 | 0.707 | 0.574 | 0.851 | -0.062 (inactive) | -0.25 | -0.477 (inactive) | -0.584 (inactive) | 0.424 (inactive) | -0.298 (inactive) | 1.13 | -0.0983 | -0.164 | 0.279 | 0.0313
10 | O=C1NC(=O)C2C1C=CC(C(O)c1cc(C(F)(F)F)cc(C(F)(F)F)c1)N2Nc1ccc(Cl)cc1Cl (stereo not given) | 0.864 | 1.05 | 0.46 | -0.607 | 0.109 | -0.544 | -0.836 | -1.03 | 0.802 | 0.172 (inactive) | 0.465 | -1.32 (inactive) | -0.673 (inactive) | -0.329 (inactive) | 0.78 (inactive) | 0.416 | 0.069 | -0.371 | 0.357 | -0.384
